# Experimental data from PubChem BioAssay AID588458 (Sanford-Burnham Center for Chemical Genomics, 2011).
# Screen size: about 360,000 compounds; about 3,000 (0.83%) were called active. Cut-off read from the data, not from the text of the source: active = inhibition above about 50%; inactive = the rest. Many of the other results were omitted from the sample, so actives are more common in it than they were.
# Target: DNA (cytosine-5)-methyltransferase 1 (Homo sapiens) (UniProt P26358)
# Experiment: human DNMT1 methyltransferase inhibitors, primary screen, biochemical, molecular beacon, fluorescence, HinP1I cleavage, uHTS (AID 588458)
# Settings: at 10 µM, stronger effect = higher value
# Chain of DNA (cytosine-5)-methyltransferase 1 (Homo sapiens) (P26358 504-1616 limits assumed): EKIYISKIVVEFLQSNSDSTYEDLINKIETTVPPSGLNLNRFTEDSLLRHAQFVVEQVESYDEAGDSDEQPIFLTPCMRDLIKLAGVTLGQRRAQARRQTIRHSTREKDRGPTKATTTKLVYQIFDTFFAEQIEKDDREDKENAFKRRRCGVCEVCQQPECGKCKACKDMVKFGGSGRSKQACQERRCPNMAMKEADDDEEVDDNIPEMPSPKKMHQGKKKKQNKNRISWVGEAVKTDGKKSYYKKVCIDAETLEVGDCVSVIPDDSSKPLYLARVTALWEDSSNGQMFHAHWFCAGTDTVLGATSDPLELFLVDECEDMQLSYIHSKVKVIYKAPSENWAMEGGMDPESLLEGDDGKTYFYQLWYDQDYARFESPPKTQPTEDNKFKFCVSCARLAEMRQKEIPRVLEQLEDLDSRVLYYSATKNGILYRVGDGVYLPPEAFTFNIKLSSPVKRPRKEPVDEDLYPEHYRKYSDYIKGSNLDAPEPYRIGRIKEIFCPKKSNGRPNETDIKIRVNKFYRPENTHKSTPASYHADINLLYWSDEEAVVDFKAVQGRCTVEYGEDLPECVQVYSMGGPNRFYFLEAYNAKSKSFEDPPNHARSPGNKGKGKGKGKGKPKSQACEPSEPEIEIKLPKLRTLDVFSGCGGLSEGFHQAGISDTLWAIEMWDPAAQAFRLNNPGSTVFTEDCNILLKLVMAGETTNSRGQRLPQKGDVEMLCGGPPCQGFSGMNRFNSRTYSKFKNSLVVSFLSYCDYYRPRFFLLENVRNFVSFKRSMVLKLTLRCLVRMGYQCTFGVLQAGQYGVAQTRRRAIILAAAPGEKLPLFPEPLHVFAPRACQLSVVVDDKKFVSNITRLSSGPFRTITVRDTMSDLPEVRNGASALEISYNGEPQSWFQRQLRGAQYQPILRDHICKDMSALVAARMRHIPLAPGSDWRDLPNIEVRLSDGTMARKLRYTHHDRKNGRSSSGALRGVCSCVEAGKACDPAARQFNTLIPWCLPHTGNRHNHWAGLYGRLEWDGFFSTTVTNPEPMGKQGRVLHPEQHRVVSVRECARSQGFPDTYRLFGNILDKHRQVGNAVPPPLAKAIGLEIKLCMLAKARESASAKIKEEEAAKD
row,Structure (SMILES),inhibition (reported as % activation of signal)
1,NC1=CC(=O)C(=O)c2cccnc21,100% (active)
2,CCCCn1nnnc1C(c1cccc(OC)c1OC)N1CCN(C/C=C/c2ccccc2)CC1 (stereo unspecified),-2.12% (inactive)
3,COc1ccc(Cl)cc1S(=O)(=O)Nc1cccc(C(=O)O)c1,-3.3% (inactive)
4,COc1ccccc1OC(C)C(=O)Nc1ccc(S(=O)(=O)Nc2nccs2)cc1 (stereo unspecified),0.4% (inactive)
5,CN1CCN(C(=O)C(=O)c2cn(CC(=O)N3CCCC3)c3ccccc23)CC1,1.12% (inactive)
6,CC(C)(C)C(=O)N1CCC[C@@]1(CO)C(=O)O,5.81% (inactive)
7,c1ccc2cc3[nH]c(CN4CCCCC4)nc3cc2c1,83.2% (active)
8,O=C(Nc1cccc(F)c1)c1coc(=O)c(Br)c1,-1.29% (inactive)
9,Cc1cc(NC(=O)CN2C(=O)NC(CC(C)C)C2=O)no1 (stereo unspecified),3.08% (inactive)
10,CCn1ccnc1CNC(=O)CC1C(=O)NCCN1Cc1ccc(F)cc1Cl (stereo unspecified),-0.81% (inactive)
11,C=CCOC(=O)C1=C(C)NC(C)=C(C(=O)OCC=C)C1c1cccs1,13.3% (inactive)
12,CN1C(=O)c2cccc3c(N)ccc(c23)C1=O,68.8% (active)
13,OCC[C@H]1C[C@H](O)[C@@H](O)[C@]2(CCCCO2)O1,5.49% (inactive)
14,COc1ccc(C2=NOC3(CC(=O)N(c4ccc(Cl)cc4)C3=O)C2)c(OC)c1 (stereo unspecified),-6.34% (inactive)
15,CC(=O)Nc1ccc(NC(=O)CCCNC(=O)c2ccc(Cl)cc2)cc1,-1.09% (inactive)
16,Cc1ccc(NC(=O)c2cc(-c3ccc(C)o3)nc3ccccc23)nc1,76.5% (active)
17,CN(C)/C=C(/C(=O)c1ccc(F)cc1)S(=O)(=O)c1ccc(F)cc1,1.17% (inactive)
18,CCNC(=O)C1CCCN(C(=O)c2ccc(OC)cc2OC)CC1 (stereo unspecified),-0.58% (inactive)
19,COc1cccc(NC(=O)c2ccc3c(SCC(=O)O)c4c(nc3c2)CCCC4)c1,9.48% (inactive)
20,O=C(Cn1nnc(-c2ccccc2)n1)N/N=C/c1ccc(-c2ccc(Cl)cc2)o1,59.9% (active)
21,Cc1ccc2c(CN3CCN(S(=O)(=O)c4ccccc4C(F)(F)F)CC3)cc(=O)oc2c1,-2.32% (inactive)
22,O=S(=O)(Nc1ccc2[nH]ncc2c1)c1ccccc1Cl,-2.94% (inactive)
23,Cc1ccn2c(c1)nc(=O)c1cc(S(=O)(=O)N3CCC(C)CC3)ccc12,2.87% (inactive)
24,COc1ccc(NS(=O)(=O)c2ccc(C)c(C(=O)N(C)Cc3ccc(OC)cc3OC)c2)cc1,-0.59% (inactive)
25,CCOC(=O)c1ccn(S(=O)(=O)c2ccc(C)cc2)c1-c1ccccc1,0.08% (inactive)
26,CCN1CCN(c2ccc(S(=O)(=O)N3CCCCC3)cc2NC(=O)c2cccc(NC(C)=O)c2)CC1,-6.35% (inactive)
